The values below come from PubChem BioAssay (NCI).

Experiment [1] is described as follows: NCI Yeast Anticancer Drug Screen. Data for the rad50 strain (AID 155).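 Note: 0% = growth of vehicle-only cultures of the same strain.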 The settings on record: S. cerevisiae rad50 strain growth inhibition, stronger effect = higher value. In short, it runs like this:
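Relative growth inhibition (compound vs vehicle) was measured in yeast with a defined repair-gene alteration.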

Experiment [2] can be described thus: NCI Yeast Anticancer Drug Screen. Data for the mec2-1 strain (AID 157). Particulars: S. cerevisiae mec2-1 strain, stronger effect = higher value. In a few lines:
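Each compound was tested on mec2-1 yeast, a strain altered in DNA damage repair or cell cycle control. Growth inhibition is reported relative to vehicle.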

Experiment [3] in a line: NCI Yeast Anticancer Drug Screen. Data for the sgs1 mgt1 strain (AID 161).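 Note: 0% = growth of cultures given vehicle only.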 The settings on record: S. cerevisiae sgs1 mgt1 strain, stronger effect = higher value. In a few lines: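 Mutant yeast exposed to compound; growth scored against vehicle-only wells.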
Experiment [4] in a line: NCI Yeast Anticancer Drug Screen. Data for the cln2 rad14 strain (AID 165).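 Note: 0% = growth equal to vehicle treated cultures.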 The settings on record: S. cerevisiae cln2 rad14 strain, stronger effect = higher value. In a few lines: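 Test compounds were added to cln2 rad14 yeast cultures; inhibition of growth was then determined by comparison with vehicle treatment.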
The nature of experiment [5]: NCI Yeast Anticancer Drug Screen. Data for the bub3 strain (AID 167). The settings on record: S. cerevisiae bub3 mutant strain, stronger effect = higher value. In short, it runs like this:
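Screening used yeast with an engineered genetic alteration affecting cell cycle control. Compound-exposed cultures were compared with vehicle cultures, and reduced growth was taken as inhibition.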

The nature of experiment [6]: NCI Yeast Anticancer Drug Screen. Data for the mlh1 rad18 strain (AID 175). The settings on record: S. cerevisiae mlh1 rad18 strain growth inhibition, stronger effect = higher value. In a few lines: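 Inhibition values reflect reduced growth of mutant yeast versus vehicle-treated controls following compound exposure; the mutations affect DNA damage repair.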
Where [7] appears, read: at 5.0 µM (retest, dose inferred, filed as 0.5).
The mark [8] stands for this setting: at 50.0 µM (retest, dose inferred, filed as 5.0).

Molecules are shown by their SMILES. About 79,000 compounds went through this panel and 15% of them were active in at least one assay; those are over-represented in the sample as a whole. Unmarked numbers belong to inactive results. Active and inactive are the calls of the source. Cut-off read from the data, not from the text of the source: active = growth inhibition above about 70%; inactive = the rest.

As to `CN(C)CC(CN(C)C)C(=O)c1ccc(Oc2ccccc2)cc1`, the growth inhibition in experiment [1] (setting [7]) was 75% (active); in experiment [1] (setting [8]), 99% (active); in experiment [1] (at 50.0 µM) it was 99.5% (active); in experiment [2] (setting [7]), 75% (active); in experiment [2] (setting [8]), 99% (active); in experiment [2] (at 50.0 µM), 99.7% (active). The growth inhibition in experiment [3] (setting [7]) is 85% (active); in experiment [3] (setting [8]), 99% (active); in experiment [3] (at 50.0 µM), 99.4% (active); in experiment [4] (setting [7]), 33%; in experiment [4] (setting [8]), 99% (active); in experiment [4] (at 50.0 µM) it was 99.6% (active). Moreover, the growth inhibition was 69% in experiment [5] (setting [7]); 99% (active) in experiment [5] (setting [8]); 99.5% (active) in experiment [5] (at 50.0 µM); 90% (active) in experiment [6] (setting [7]); 99% (active) in experiment [6] (setting [8]); 99.4% (active) in experiment [6] (at 50.0 µM).
As for `CCOC(=O)/C(=C/c1ccccn1)C(=O)c1ccccc1`, the growth inhibition is 19% in experiment [1] (setting [7]); 85% (active) in experiment [1] (setting [8]); 85.8% (active) in experiment [1] (at 50.0 µM); 18% in experiment [2] (setting [7]); 93% (active) in experiment [2] (setting [8]); 85.7% (active) in experiment [2] (at 50.0 µM). In addition, the growth inhibition in experiment [3] (setting [7]) is 17%; in experiment [3] (setting [8]), 85% (active); in experiment [3] (at 50.0 µM), 84.8% (active); in experiment [4] (setting [7]) it was 39%; in experiment [4] (setting [8]), 85% (active); in experiment [4] (at 50.0 µM), 76.7% (active). The growth inhibition in experiment [5] (setting [7]) was 67%; in experiment [5] (setting [8]), 96% (active); in experiment [5] (at 50.0 µM), 88.7% (active); in experiment [6] (setting [7]), 53%; in experiment [6] (setting [8]), 94% (active); in experiment [6] (at 50.0 µM), 79.6% (active).
`CCN(CC)CCCC(Nc1c2ccc(Cl)cc2nc2ccc(OC)cc12)c1cccs1` (configuration not stated): the growth inhibition is 91% (active) in experiment [1] (setting [7]); 74% (active) in experiment [1] (setting [8]); 81.5% (active) in experiment [1] (at 50.0 µM); 91% (active) in experiment [2] (setting [7]); 72% (active) in experiment [2] (setting [8]); 35.2% in experiment [2] (at 50.0 µM). Further, the growth inhibition is 92% (active) in experiment [3] (setting [7]); 75% (active) in experiment [3] (setting [8]); 65.9% in experiment [3] (at 50.0 µM); 87% (active) in experiment [4] (setting [7]); 62% in experiment [4] (setting [8]); 74.8% (active) in experiment [4] (at 50.0 µM). For the same molecule, the growth inhibition in experiment [5] (setting [7]) is 90% (active); in experiment [5] (setting [8]), 68%; in experiment [5] (at 50.0 µM), 68.9%; in experiment [6] (setting [7]) it was 91% (active); in experiment [6] (setting [8]), 72% (active); in experiment [6] (at 50.0 µM), 62.5%.
Take `OCc1cccc2c1Oc1ccccc1S2`: the growth inhibition in experiment [1] (setting [7]) is 2%; in experiment [1] (setting [8]), 55%; in experiment [1] (at 50.0 µM), 52.4%; in experiment [2] (setting [7]), 4%; in experiment [2] (setting [8]) it was 63%; in experiment [2] (at 50.0 µM), -25.4%. The growth inhibition is 1% in experiment [3] (setting [7]); 66% in experiment [3] (setting [8]); -10.3% in experiment [3] (at 50.0 µM); -5% in experiment [4] (setting [7]); 17% in experiment [4] (setting [8]); -59.5% in experiment [4] (at 50.0 µM). Further, the growth inhibition in experiment [5] (setting [7]) is 11%; in experiment [5] (setting [8]) it was 73% (active); in experiment [5] (at 50.0 µM), -37.5%; in experiment [6] (setting [7]), 4%; in experiment [6] (setting [8]) it was 71% (active); in experiment [6] (at 50.0 µM), 2.9%.
`CN(C)CC(CN(C)C)C(=O)c1ccc(Oc2ccc(Cl)c(Cl)c2)cc1`: the growth inhibition in experiment [1] (setting [7]) was 18%; in experiment [1] (setting [8]), 96% (active); in experiment [1] (at 50.0 µM) it was 93.9% (active); in experiment [2] (setting [7]), 8%; in experiment [2] (setting [8]) it was 97% (active); in experiment [2] (at 50.0 µM), 96.8% (active). Also, the growth inhibition in experiment [3] (setting [7]) was 29%; in experiment [3] (setting [8]), 98% (active); in experiment [3] (at 50.0 µM), 96.7% (active); in experiment [4] (setting [7]), 4%; in experiment [4] (setting [8]), 95% (active); in experiment [4] (at 50.0 µM), 93.5% (active). Also, the growth inhibition in experiment [5] (setting [7]) was 6%; in experiment [5] (setting [8]) it was 98% (active); in experiment [5] (at 50.0 µM), 94.8% (active); in experiment [6] (setting [7]) it was 21%; in experiment [6] (setting [8]) it was 96% (active); in experiment [6] (at 50.0 µM), 96.3% (active).
With `Nc1ccc(S(=O)(=O)Nc2nc3ccccc3nc2N2CCCCCC2)cc1`, the growth inhibition in experiment [1] (setting [7]) was 30%; in experiment [1] (setting [8]) it was 79% (active); in experiment [1] (at 50.0 µM) it was 43.5%; in experiment [2] (setting [7]) it was 30%; in experiment [2] (setting [8]), 87% (active); in experiment [2] (at 50.0 µM) it was 48.1%. Further, the growth inhibition in experiment [3] (setting [7]) was 36%; in experiment [3] (setting [8]), 92% (active); in experiment [3] (at 50.0 µM), 82.2% (active); in experiment [4] (setting [7]), 40%; in experiment [4] (setting [8]), 92% (active); in experiment [4] (at 50.0 µM), 82.5% (active). Besides, the growth inhibition in experiment [5] (setting [7]) is 44%; in experiment [5] (setting [8]), 95% (active); in experiment [5] (at 50.0 µM), 85.2% (active); in experiment [6] (setting [7]), 39%; in experiment [6] (setting [8]), 90% (active); in experiment [6] (at 50.0 µM), 85.6% (active).
In the case of `CN(C)CCC(/C=C/c1ccccc1)=N\Nc1ccc(Cl)c(Cl)c1`, the growth inhibition in experiment [1] (setting [7]) is 98% (active); in experiment [1] (setting [8]) it was 96% (active); in experiment [1] (at 50.0 µM) it was 99.7% (active); in experiment [2] (setting [7]), 99% (active); in experiment [2] (setting [8]) it was 98% (active); in experiment [2] (at 50.0 µM) it was 99.6% (active). Besides, the growth inhibition in experiment [3] (setting [7]) was 99% (active); in experiment [3] (setting [8]), 98% (active); in experiment [3] (at 50.0 µM), 99.5% (active); in experiment [4] (setting [7]), 75% (active); in experiment [4] (setting [8]), 95% (active); in experiment [4] (at 50.0 µM), 98% (active). The growth inhibition in experiment [5] (setting [7]) is 95% (active); in experiment [5] (setting [8]) it was 97% (active); in experiment [5] (at 50.0 µM) it was 99.3% (active); in experiment [6] (setting [7]), 98% (active); in experiment [6] (setting [8]), 97% (active); in experiment [6] (at 50.0 µM), 99.5% (active).
As to `CC(N)C(O)c1ccc2ccc3ccccc3c2c1` (configuration not stated), the growth inhibition in experiment [1] (setting [7]) was -35%; in experiment [1] (setting [8]), 96% (active); in experiment [1] (at 50.0 µM) it was 63.7%; in experiment [2] (setting [7]), 0%; in experiment [2] (setting [8]), 96% (active); in experiment [2] (at 50.0 µM) it was 3.65%. The growth inhibition in experiment [3] (setting [7]) was 0%; in experiment [3] (setting [8]), 96% (active); in experiment [3] (at 50.0 µM), 64.8%; in experiment [4] (setting [7]), -13%; in experiment [4] (setting [8]) it was 36%; in experiment [4] (at 50.0 µM), 38.7%. Besides, the growth inhibition in experiment [5] (setting [7]) is 6%; in experiment [5] (setting [8]) it was 97% (active); in experiment [5] (at 50.0 µM), 66.9%; in experiment [6] (setting [7]), 11%; in experiment [6] (setting [8]), 98% (active); in experiment [6] (at 50.0 µM) it was 58.1%.
For `COc1ccc2c(C)cc(N/N=C/c3ccc(OC)c4ccccc34)nc2c1`, the growth inhibition was 27% in experiment [1] (setting [7]); 98% (active) in experiment [1] (setting [8]); 89.7% (active) in experiment [1] (at 50.0 µM); 51% in experiment [2] (setting [7]); 99% (active) in experiment [2] (setting [8]); 36.8% in experiment [2] (at 50.0 µM). Also, the growth inhibition is 66% in experiment [3] (setting [7]); 99% (active) in experiment [3] (setting [8]); 91% (active) in experiment [3] (at 50.0 µM); 0% in experiment [4] (setting [7]); 99% (active) in experiment [4] (setting [8]); 35.5% in experiment [4] (at 50.0 µM). The growth inhibition in experiment [5] (setting [7]) is 9%; in experiment [5] (setting [8]), 99% (active); in experiment [5] (at 50.0 µM), 52%; in experiment [6] (setting [7]) it was 42%; in experiment [6] (setting [8]), 98% (active); in experiment [6] (at 50.0 µM), 39.9%.
